Measurements taken from ChEMBL document CHEMBL2218924, “A broad activity screen in support of a chemogenomic map for kinase signalling research and drug discovery” (Biochem J, 2013).

Legend:
[1] = target: T1, Ephrin type-A receptor 3 (Homo sapiens) (UniProt P29320); settings: at 10 µM
T1 sequence (whole entry): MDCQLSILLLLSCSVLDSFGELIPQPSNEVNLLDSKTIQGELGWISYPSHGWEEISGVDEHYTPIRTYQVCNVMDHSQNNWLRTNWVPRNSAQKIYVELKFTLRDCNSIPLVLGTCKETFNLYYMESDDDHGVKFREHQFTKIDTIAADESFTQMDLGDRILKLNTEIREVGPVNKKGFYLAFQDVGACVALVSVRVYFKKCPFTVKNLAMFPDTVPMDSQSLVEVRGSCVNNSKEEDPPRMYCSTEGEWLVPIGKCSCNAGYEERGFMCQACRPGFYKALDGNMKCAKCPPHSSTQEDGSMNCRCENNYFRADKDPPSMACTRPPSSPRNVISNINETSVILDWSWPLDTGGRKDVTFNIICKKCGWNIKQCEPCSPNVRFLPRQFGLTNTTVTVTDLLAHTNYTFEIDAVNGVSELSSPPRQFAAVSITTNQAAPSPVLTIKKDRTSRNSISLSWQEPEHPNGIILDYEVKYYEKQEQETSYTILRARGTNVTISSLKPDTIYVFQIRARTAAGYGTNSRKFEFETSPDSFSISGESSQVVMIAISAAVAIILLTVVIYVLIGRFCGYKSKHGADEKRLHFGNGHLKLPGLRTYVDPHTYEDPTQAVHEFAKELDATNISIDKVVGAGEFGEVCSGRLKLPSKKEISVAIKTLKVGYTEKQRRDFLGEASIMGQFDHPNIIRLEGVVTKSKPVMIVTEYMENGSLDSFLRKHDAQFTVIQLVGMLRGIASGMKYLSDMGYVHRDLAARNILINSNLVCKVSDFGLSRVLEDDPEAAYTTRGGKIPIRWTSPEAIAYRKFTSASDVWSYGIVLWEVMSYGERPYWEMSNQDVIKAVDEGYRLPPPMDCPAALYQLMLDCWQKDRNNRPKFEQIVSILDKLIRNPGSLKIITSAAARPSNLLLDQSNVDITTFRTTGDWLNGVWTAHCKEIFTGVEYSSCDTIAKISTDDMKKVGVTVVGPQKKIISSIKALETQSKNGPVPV

[2] = target: Ephrin type-A receptor 4 (Homo sapiens) (UniProt P54764); settings: at 1 µM
Chain of Ephrin type-A receptor 4 (Homo sapiens) (P54764 whole entry): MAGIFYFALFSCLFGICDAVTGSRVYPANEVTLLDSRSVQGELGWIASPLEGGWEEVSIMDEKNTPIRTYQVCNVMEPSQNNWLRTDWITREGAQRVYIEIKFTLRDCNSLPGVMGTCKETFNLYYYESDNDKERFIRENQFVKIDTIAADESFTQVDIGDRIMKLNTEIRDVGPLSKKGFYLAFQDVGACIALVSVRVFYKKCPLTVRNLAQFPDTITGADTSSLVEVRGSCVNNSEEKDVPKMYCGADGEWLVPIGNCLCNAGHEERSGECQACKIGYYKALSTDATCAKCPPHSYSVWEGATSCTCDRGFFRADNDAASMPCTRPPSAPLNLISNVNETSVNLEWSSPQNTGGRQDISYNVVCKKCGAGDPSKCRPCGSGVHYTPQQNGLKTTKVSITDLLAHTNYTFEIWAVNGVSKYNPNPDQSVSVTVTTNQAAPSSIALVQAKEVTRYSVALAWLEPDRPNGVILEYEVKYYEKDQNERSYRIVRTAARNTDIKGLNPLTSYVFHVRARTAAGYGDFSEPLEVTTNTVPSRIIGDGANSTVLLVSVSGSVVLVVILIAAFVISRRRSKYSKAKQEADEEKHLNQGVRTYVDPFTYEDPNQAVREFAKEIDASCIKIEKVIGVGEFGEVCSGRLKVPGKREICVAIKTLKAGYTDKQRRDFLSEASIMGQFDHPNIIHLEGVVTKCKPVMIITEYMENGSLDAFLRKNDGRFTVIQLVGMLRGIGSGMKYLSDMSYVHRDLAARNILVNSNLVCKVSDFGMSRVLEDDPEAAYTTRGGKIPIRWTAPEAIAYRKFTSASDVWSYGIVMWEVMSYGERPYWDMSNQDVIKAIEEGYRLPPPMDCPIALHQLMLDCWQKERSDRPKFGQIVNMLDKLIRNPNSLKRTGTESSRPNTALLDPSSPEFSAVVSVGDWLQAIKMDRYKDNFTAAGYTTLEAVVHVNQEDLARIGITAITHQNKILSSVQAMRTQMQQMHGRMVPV

[3] = target: Ephrin type-A receptor 4 (Homo sapiens) (UniProt P54764); settings: at 10 µM
[4] = target: Ephrin type-A receptor 5 (Homo sapiens) (UniProt P54756); settings: at 1 µM
Chain of Ephrin type-A receptor 5 (Homo sapiens) (P54756 whole entry): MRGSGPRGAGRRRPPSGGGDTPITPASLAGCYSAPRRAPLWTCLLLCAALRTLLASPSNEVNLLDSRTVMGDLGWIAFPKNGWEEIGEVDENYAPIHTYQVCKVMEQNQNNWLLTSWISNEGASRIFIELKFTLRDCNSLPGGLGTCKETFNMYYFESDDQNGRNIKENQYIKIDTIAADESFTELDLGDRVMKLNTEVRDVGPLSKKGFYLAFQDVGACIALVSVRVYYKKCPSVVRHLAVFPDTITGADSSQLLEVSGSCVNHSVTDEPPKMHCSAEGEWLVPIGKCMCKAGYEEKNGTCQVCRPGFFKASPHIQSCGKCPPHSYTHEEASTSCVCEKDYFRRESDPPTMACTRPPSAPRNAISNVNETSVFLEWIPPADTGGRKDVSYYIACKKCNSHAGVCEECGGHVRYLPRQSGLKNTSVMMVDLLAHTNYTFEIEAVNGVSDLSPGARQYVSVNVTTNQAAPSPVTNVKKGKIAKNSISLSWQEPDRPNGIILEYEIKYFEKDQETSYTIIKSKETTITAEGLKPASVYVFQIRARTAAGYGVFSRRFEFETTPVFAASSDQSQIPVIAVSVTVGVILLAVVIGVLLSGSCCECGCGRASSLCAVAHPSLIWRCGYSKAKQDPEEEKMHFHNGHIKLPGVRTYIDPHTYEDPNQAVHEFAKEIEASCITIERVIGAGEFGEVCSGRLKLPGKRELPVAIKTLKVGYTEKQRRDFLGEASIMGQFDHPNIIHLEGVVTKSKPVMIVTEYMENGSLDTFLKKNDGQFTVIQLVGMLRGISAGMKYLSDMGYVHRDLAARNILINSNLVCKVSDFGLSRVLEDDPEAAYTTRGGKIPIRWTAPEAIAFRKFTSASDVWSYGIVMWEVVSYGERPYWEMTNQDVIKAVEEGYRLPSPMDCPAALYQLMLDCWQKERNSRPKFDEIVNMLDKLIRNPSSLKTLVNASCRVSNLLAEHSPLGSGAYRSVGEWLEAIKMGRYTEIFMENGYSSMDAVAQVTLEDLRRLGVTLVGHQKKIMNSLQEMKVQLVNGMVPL

[5] = target: Ephrin type-A receptor 5 (Homo sapiens) (UniProt P54756); settings: at 10 µM
[6] = target: Ephrin type-A receptor 7 (Homo sapiens) (UniProt Q15375); settings: at 1 µM
Chain of Ephrin type-A receptor 7 (Homo sapiens) (Q15375 28-998 limits assumed): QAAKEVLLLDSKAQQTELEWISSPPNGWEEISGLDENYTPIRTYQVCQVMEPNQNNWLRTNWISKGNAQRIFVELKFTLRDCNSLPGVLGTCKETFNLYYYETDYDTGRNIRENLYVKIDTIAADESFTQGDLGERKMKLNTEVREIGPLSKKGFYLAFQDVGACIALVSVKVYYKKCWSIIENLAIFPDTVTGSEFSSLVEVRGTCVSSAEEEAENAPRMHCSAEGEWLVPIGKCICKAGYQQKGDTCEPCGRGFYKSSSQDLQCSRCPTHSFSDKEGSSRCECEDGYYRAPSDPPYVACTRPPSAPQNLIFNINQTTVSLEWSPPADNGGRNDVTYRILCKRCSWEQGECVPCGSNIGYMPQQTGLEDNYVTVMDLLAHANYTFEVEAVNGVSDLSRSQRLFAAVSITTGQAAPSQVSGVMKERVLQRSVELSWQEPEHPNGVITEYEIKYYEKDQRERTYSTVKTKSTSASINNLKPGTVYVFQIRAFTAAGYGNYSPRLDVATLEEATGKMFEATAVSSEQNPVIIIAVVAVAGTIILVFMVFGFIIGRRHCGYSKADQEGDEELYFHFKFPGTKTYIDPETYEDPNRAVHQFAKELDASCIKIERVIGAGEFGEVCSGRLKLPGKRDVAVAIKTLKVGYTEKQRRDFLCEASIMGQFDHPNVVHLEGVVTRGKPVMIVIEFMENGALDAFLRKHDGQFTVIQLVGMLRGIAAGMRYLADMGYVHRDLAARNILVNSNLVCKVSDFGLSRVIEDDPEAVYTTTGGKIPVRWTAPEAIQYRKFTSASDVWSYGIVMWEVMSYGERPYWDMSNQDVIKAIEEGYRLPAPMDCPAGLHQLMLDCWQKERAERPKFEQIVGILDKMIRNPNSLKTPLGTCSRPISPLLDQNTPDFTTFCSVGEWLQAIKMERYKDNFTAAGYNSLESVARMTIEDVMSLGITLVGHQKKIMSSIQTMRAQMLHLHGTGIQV

[7] = target: Ephrin type-A receptor 7 (Homo sapiens) (UniProt Q15375); settings: at 10 µM
[8] = target: T2, Ephrin type-A receptor 8 (Homo sapiens) (UniProt P29322); settings: at 1 µM
T2 sequence (whole entry): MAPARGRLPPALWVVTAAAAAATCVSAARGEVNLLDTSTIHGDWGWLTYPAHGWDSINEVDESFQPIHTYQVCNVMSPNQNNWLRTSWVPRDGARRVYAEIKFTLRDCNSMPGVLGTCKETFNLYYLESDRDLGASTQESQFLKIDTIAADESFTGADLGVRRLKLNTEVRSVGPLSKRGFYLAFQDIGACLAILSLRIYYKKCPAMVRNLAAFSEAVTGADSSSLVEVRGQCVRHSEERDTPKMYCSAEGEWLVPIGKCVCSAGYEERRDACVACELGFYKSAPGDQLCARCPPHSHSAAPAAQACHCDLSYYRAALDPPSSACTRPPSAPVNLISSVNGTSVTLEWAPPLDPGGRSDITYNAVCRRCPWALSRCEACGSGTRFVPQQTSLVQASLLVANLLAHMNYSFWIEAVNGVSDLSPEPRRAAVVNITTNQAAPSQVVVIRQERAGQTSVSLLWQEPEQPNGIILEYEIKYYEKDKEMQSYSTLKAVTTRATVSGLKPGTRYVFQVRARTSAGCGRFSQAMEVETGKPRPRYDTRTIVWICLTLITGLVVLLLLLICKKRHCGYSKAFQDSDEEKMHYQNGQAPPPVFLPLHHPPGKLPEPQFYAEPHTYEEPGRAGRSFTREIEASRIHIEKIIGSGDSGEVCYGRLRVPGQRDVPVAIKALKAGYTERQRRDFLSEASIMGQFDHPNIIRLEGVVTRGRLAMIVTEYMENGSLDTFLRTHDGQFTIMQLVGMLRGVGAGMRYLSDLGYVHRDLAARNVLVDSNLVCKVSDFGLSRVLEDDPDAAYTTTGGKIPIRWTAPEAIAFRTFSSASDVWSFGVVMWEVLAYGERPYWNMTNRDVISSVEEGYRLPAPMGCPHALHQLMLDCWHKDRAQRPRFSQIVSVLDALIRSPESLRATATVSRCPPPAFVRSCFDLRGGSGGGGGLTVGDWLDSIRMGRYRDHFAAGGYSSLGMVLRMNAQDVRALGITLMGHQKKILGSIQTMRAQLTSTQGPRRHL

[9] = target: T2, Ephrin type-A receptor 8 (Homo sapiens); settings: at 10 µM
[10] = target: T3, Ephrin type-B receptor 1 (Homo sapiens) (UniProt P54762); settings: at 1 µM
T3 sequence (whole entry): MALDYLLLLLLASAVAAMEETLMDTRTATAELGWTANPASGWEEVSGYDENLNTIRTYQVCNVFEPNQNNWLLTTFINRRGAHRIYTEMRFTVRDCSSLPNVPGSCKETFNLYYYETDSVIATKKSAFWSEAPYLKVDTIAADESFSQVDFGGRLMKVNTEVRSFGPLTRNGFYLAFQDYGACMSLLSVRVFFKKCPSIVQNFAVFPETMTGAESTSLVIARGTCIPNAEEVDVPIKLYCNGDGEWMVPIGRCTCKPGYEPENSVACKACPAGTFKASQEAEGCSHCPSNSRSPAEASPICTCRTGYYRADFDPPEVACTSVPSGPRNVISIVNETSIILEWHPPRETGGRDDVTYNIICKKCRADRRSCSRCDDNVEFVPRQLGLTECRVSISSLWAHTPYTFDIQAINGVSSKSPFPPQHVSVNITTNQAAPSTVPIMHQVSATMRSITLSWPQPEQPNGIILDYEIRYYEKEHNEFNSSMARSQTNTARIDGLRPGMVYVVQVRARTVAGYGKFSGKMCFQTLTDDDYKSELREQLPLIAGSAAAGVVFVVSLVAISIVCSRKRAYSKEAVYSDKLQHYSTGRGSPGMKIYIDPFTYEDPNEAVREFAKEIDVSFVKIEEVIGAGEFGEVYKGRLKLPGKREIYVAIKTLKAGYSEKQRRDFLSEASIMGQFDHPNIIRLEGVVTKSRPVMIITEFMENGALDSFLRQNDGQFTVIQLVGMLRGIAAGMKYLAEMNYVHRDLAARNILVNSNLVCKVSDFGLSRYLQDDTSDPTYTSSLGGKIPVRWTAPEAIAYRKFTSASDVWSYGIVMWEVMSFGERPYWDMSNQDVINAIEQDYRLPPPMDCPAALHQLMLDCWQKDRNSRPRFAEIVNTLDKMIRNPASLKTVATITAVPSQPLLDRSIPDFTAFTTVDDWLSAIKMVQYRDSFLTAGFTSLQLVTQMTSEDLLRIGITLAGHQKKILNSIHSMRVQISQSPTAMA

For `O=[N+]([O-])/C=C/c1ccc2c(c1)OCO2`, the residual activity [1] was 95%, the residual activity [2] was 112% and the residual activity [3] was 100%. It also gave a residual activity [4] of 103%, a residual activity [5] of 93% and a residual activity [6] of 95%. For the same compound, the residual activity [7] was 89%, the residual activity [8] was 100% and the residual activity [9] was 103%. It also gave a residual activity [10] of 115%.
